This is a sample that favours compounds with a hit; in the whole collection about 7.5% have one here.
FBPA Giardia inh: inhibitors of Giardia lamblia fructose-1,6-bisphosphate aldolase. Potency, µM (doses to about 59.6 µM), without a hit: top-dose activity, negative = inhibition, hits mostly inhibitors. hit rate 0.71% among 290,000. A8B2U2. purified Giardia FBPA; also: potency is read from the fitted curve at half-maximal effect; nearly all actives have a fitted effect of over 55% in size
Target sequence (A8B2U2 whole entry, looked up): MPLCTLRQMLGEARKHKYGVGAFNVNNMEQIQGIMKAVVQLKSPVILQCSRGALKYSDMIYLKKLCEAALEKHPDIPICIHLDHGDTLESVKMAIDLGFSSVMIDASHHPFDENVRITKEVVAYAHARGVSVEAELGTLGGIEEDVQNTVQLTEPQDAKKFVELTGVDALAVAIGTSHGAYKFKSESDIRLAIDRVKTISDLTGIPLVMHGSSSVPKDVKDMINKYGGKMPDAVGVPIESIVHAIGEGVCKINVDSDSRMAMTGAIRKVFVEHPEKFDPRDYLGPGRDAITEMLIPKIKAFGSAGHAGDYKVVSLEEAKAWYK
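Giardia FBPA (40 nM reagent) was preincubated 10 min at RT with compound (up to 57.5 uM final), then substrate plus GAPDH/TPI/NAD/arsenate coupling system with diaphorase/resazurin was added; resorufin fluorescence (525/598 nm) was read after 20 min.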
Vaccinia Venus: inhibitors of vaccinia virus (Venus reporter). Potency, µM (top dose mostly 36.5 µM), for the others: at the top dose activity change, negative = inhibition, usual class: inhibitors. hit rate 0.46% among 330,000. Vaccinia virus Venus reporter expression, fluorescence; calls by dose curve; tested in A549 cells; also: potency is read from the fitted curve at half-maximal effect; nearly all actives have a fitted effect of over 30% in size
HCV inh: HCV inhibition; Huh7.5.1 HCVcc-Cre infection, luciferase reporter, 44 h; Potency, µM (doses to about 41.8 µM), for the others: top-dose activity change, negative = inhibition, usual class: inhibitors; hit rate 3.4% among 340,000; AID 651820; also: potency is read from the fitted curve at half-maximal effect
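Cells seeded at 1,000/well and cultured 4 h, then compounds added followed by HCVcc-Cre virus (~0.5 moi). After 44 h further culture, luciferase substrate was added, plates held 15 min at room temperature, and luminescence read for 15 sec.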
VACV mCherry inh: vaccinia inhibition (mCherry reporter); Vaccinia virus mCherry reporter infection, fluorescence; Potency, µM (highest dose often 36.5 µM), without a hit: at the top dose activity change, negative = inhibition, hits mostly inhibitors; hit rate 0.63% among 310,000; AID 720579; calls by dose curve; tested in A549 cells; also: potency is read from the fitted curve at half-maximal effect; nearly all actives have a fitted effect of over 35% in size
FMDV antiviral: blocks foot and mouth disease virus; hit rate 1.2% among 410,000; AID 1159524; Potency, µM (series often up to 57.9 µM), without a hit: at the top dose activity change, negative = inhibition, most hits filed as inhibitors; FMDV antiviral cell-based qHTS; calls by dose curve; tested in HEK293T cells; also: read-out not given here; potency is read from the fitted curve at half-maximal effect; nearly all actives have a fitted effect of over 45% in size
HCMV inh: inhibitors of human cytomegalovirus; hit rate 4.5% among 410,000; HFF cells, HCMV-luciferase reporter, 72 h; active compounds read low; activity change, negative = inhibition, % at 57.5 µM; AID 1259415; in the data active = activity change below about -60%; inconclusive = no clear call, values can overlap the other calls; inactive = above about -39%
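Cell-based, HFFs, 1000 cells/well, 16 h 37C; cpds in DMSO + HCMV-luc, MOI 1 PFU/cell; 72 h 37C; OneGlo luminescence after 5 min RT; norm. to buffer vs Salinomycin 10uM.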
Numbers without * were called inactive; i = inactive; ? = inconclusive; · = no result given; [ ] = dose if it differs, or a comment. Unless noted, calls follow the shape of the dose curve; as a rule, active = well fitted curve in the direction sought with a large enough effect; inconclusive = small, poorly fitted or top-dose-only effect, or another doubt; inactive = no such curve, though single readings can be large; an effect the other way counts as inactive or inconclusive. % is scaled to controls: 0 for no effect and ±100 for the full control effect.

SMILES	FBPA Giardia inh	Vaccinia Venus	HCV inh	VACV mCherry inh	FMDV antiviral	HCMV inh
COc1cc(-c2ccc3c(=O)c4ccccc4sc3c2)cc(OC)c1OC	·	14µM*	24%	-33%	-7%	19
C[C@H]1[C@@H](NC(=O)NCc2ccccc2)CC[C@@]23CCCN2C(=O)CCC[C@@H]13	·	·	·	·	·	-38
Cc1ccc(CN2C(=O)C3(c4ccccc42)N(c2cccc(C(F)(F)F)c2)C(=O)CS3(=O)=O)cc1 (stereo not given)	·	9%	·	17%	?	-5
CN(C)CCNC(=O)c1cccc(-c2cnc3c(NC=O)cc(-c4ccc(S(C)(=O)=O)cc4)cn23)c1	·	6%	·	47%	6%	-66*
O=C1C=CC(=O)C(CNc2ccc(C(=O)OCc3ccccc3)cc2)=C1	·	?	10µM*	?	0%	-23
C/C(=N\NC(N)=S)C1C2C3CC4C5CC(C42)C1C53 (stereo not given)	-3%	?	?	11µM*	-8%	-62*
COc1ccc(CCn2c(=O)[nH]c3cc(C(=O)N4CCN(c5ccccc5)CC4)ccc3c2=O)cc1OC	-1%	?	?	?	16µM*	-20
CC(C)Sc1cc(N2CCOCC2)nc(-c2ccccc2)n1	0%	-28%	13µM*	?	?	?
COc1cc([C@@H]2C[C@H]3CN(c4ccccc4)C(=O)[C@]34CCCN24)cc(OC)c1OC	-2%	·	-27%	·	-10%	?
C=CCNC(=O)CC(=O)N/N=C/c1ccc(C(=O)OC)cc1	3%	?	5%	·	-23%	-67*
C=CCn1cccc(C(=O)Nc2ccc(OCC)cc2)c1=O	0%	-10%	11µM*	-15%	0%	-63*
O=C(COc1cccnc1[N+](=O)[O-])NCCc1ccc(Cl)cc1	-9%	-3%	-14%	0%	17%	-34
CC(C)c1ccc(N2C(=O)NC(=O)/C(=C\C=C\c3ccco3)C2=O)cc1	0%	37%	?	i	?	-95*
COc1cc2c(cc1OC)C(COc1cccc(C(F)(F)F)c1)NCC2 (stereo not given)	-13%	·	?	·	?	-71*
O=c1cccc2c1c1cc[nH]c3ccc(=O)n2c31	·	6%	?	-10%	-22%	-70*
CC(C)(C)OC(=O)N1CCC(C(=O)Nc2cccc(C(=O)NCCCCc3ccccc3)c2)CC1	·	-9%	?	-1%	18µM*	-3
COc1ccc(C(=O)NC(=S)NNC(=O)c2cnccn2)cc1OC	21%	-19%	?	i	-14%	?
COc1ccc(C2CC(c3ccccc3)Oc3cc(C)c(Cl)c(C)c32)cc1 (stereo not given)	-2%	·	·	·	·	·
COc1ccc2[nH]cc(C=O)c2c1	·	·	-8%	·	1%	-25
CCCc1cc(C(=O)Nc2c(C)nn(Cc3ccc(Cl)c(Cl)c3)c2C)no1	·	-16%	·	-24%	?	-34
CCOC(=O)c1ccc(N2C(=O)c3n[nH]c(-c4ccco4)c3C2c2cccc(F)c2)cc1 (stereo not given)	·	-26%	·	-28%	?	-98*
O=S(=O)(c1cccs1)N1CCN(CCOc2ccc(Cl)cc2)CC1	·	·	?	·	?	-82*
COCc1cccc(-c2cccc3c2COCC(=O)N3Cc2ccccc2)c1	·	·	·	·	·	-5
CCN(Cc1ccccc1)Cc1c(O)ccc2oc(C)c(C(=O)Nc3ccc(C)cc3C)c12	·	-22%	·	-10%	?	-12
CC1(C(=O)NS(=O)(=O)C2CC2)CCN(C(=O)c2c(F)cccc2F)C1 (stereo not given)	·	-18%	·	-16%	-15%	-2
Cn1cccc1/C=C1\CC(C(C)(C)C)C/C(=C\c2cccn2C)C1=O (stereo not given)	-15%	·	2.5µM*	·	-20%	-25
CCOc1cc([C@@H]2C[C@H]3CN(c4ccccc4)C(=O)[C@]34CCCN24)ccc1OC	-26%	-5%	?	i	4%	-69*
COC(=O)c1c(NC(=O)c2cccnc2)sc(C)c1C	4%	-26%	10µM*	·	?	·
CCC[C@H]1[C@@H](NC(=O)Nc2cc(Cl)cc(Cl)c2)CC[C@@]23CCCN2C(=O)CCC[C@@H]13	·	·	·	·	·	-27

High-throughput results as filed in PubChem BioAssay.
